Experimental data taken from PubChem BioAssay (Tox21).
Records with an inconclusive call do not appear. A number with no mark means an inactive call. Activity calls are given as the source filed them. Calls follow the shape of the dose curve; as a rule, active = well fitted curve in the direction sought with a large enough effect in the repeat runs; inconclusive = weak or mixed curves; inactive = no such curve, though single readings can be large; an effect the other way counts as inactive or inconclusive.
% is scaled to controls: 0 for no effect and ±100 for the full control effect; potency is read from the fitted curve at half-maximal effect.
Also: nearly all actives have a fitted effect of over 50% in size.

Each compound was assayed against Voltage-gated inwardly rectifying potassium channel KCNH2 (Homo sapiens) (UniProt Q12809) (assay: Human Ether-a-go-go-Related Gene (hERG) channel small molecule antagonists: fluorescence cell-based qHTS assay (AID 1671200;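 as to activity change, negative = inhibition: hERG-expressing U2OS cells given a thallium stimulus after FluxOR II dye loading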)). Conditions: hERG-U2OS cells, FluxOR thallium flux fluorescence; series mostly up to 76.8 µM; activity change, negative = inhibition: at the top concentration.
Voltage-gated inwardly rectifying potassium channel KCNH2 (Homo sapiens), sequence (Q12809 whole entry, looked up): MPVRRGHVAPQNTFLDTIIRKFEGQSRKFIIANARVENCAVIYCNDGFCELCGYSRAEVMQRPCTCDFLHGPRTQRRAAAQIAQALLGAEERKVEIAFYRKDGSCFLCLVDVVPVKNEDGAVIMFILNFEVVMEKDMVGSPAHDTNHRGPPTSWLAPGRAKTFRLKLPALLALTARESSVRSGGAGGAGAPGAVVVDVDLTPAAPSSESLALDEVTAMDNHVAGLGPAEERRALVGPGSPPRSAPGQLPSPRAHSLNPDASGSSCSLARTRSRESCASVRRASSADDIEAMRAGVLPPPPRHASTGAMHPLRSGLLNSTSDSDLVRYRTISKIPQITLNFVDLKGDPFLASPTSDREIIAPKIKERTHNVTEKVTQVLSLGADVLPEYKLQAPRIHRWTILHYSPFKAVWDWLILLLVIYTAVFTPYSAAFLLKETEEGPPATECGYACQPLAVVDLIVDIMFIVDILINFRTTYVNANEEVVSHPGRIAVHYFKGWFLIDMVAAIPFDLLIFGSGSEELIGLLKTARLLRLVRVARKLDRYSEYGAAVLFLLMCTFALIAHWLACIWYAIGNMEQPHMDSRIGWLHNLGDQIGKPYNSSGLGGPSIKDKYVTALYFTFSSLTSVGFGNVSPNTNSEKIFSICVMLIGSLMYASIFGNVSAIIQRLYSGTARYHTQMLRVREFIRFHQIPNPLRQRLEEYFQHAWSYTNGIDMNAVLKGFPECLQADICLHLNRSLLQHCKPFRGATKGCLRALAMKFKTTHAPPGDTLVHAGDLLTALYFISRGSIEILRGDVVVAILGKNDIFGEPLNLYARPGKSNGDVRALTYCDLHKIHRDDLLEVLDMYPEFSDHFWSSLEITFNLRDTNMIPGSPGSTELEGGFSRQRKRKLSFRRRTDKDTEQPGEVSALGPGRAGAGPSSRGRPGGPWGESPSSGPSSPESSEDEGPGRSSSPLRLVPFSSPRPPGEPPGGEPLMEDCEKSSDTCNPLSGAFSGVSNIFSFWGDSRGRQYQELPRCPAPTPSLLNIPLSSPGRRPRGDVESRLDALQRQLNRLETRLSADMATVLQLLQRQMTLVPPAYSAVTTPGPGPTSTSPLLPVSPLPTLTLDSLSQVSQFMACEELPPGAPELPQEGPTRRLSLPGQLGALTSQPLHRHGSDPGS
Procedure, shortened: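 In this thallium-flux screen, overnight-cultured U2OS cells bearing the channel are dye-loaded in darkness for an hour, rested 10 min at room temperature, and then monitored kinetically at 480/540 nm for two minutes post-stimulus.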
For `Cc1ccc2oc(CN(Cc3ccccc3)C(=O)Nc3c(F)cc(F)cc3F)c(-c3ccc(Cl)cc3)c2c1`, the “activity change, negative = inhibition” value was -14%. For `CN1CCC(Nc2ncc3ncnc(Nc4ccc(F)c(Cl)c4)c3n2)CC1`, the “activity change, negative = inhibition” value was -21.5% [at 35.3 µM]. For `CCCCCCCCCOC(=O)c1ccc(O)cc1`, the “activity change, negative = inhibition” value was -18.5%. `Nc1ccc(N)c2ccccc12` was tested, and the “activity change, negative = inhibition” value was 0.0033%. In the case of `O=Cc1cc(O)ccc1Br`, the “activity change, negative = inhibition” value was -18.1%. For `CCCCCCCC[P+](CCCCCCCC)(CCCCCCCC)CCCCCCCC`, the Potency was 0.154 µM (active). `CN(C)C(=O)C1(N2CCCCC2)CCN(CC[C@@]2(c3ccc(Cl)c(Cl)c3)CN(C(=O)c3ccccc3)CCO2)CC1` was tested, and the Potency was 11.5 µM (active). For `Cc1cc(CCN2CCN(c3nsc4ccccc34)CC2)cc2c1NC(=O)CC2(C)C`, the Potency was 21.9 µM (active). In the case of `Cc1cccc(S(=O)(=O)O)c1C`, the “activity change, negative = inhibition” value was 2.16%. For `c1cc(C(c2ccc(OCC3CO3)cc2)c2ccc(OCC3CO3)cc2)ccc1OCC1CO1` (stereo unspecified), the “activity change, negative = inhibition” value was -20.1%. For `NNc1nc(-c2ccc([N+](=O)[O-])cc2)cs1`, the Potency was 19.5 µM (active). In the case of `CCOc1ccc2nc3cc(N)ccc3c(N)c2c1`, the “activity change, negative = inhibition” value was 1.13% [at 35.3 µM]. `[Cl][Bi]([Cl])([c]1ccccc1)([c]1ccccc1)[c]1ccccc1` was tested, and the Potency was 13.7 µM (active). `O=C(Nc1ccc(Oc2ccc(Cl)cc2)c(Cl)c1)c1cc(I)cc(I)c1O` was tested, and the “activity change, negative = inhibition” value was -15.2% [at 35.3 µM]. In the case of `COC(=O)c1cc(Cl)ccc1OC`, the “activity change, negative = inhibition” value was 2.14% [at 35.3 µM]. For `CCCCCCCCn1sc(Cl)c(Cl)c1=O`, the Potency was 12.3 µM (active).

What follows are compounds tested against Cytochrome P450 3A4 (Homo sapiens) (UniProt P08684) (assay: Cytochrome P450 Family 3 Subfamily A Member 4 (CYP3A4) small molecule antagonists: luciferase reporter qHTS assay (AID 1671201)). Conditions: P450-Glo CYP3A4 enzyme, luciferin luminescence, 1 h; series mostly up to 115 µM; activity change, negative = inhibition: at the top concentration.
Cytochrome P450 3A4 (Homo sapiens), sequence (P08684 whole entry, looked up): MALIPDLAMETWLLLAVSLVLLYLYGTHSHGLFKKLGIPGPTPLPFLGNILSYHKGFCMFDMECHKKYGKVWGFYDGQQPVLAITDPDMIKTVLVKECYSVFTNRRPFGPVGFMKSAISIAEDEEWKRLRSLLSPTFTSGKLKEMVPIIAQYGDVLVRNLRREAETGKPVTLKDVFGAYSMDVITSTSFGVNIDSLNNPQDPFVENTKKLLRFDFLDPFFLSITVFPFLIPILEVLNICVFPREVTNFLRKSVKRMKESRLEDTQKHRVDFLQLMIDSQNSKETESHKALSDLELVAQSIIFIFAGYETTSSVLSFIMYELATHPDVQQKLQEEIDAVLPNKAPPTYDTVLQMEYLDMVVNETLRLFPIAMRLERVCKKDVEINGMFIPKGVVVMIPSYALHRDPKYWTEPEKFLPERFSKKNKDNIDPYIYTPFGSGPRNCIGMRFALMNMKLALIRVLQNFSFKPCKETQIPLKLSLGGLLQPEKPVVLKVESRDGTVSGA
Procedure, shortened: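 CYP3A4 activity was followed with a P450-Glo proluciferin substrate. Test compounds in DMSO were preincubated 10 min; NADPH regeneration then ran 1 h, and light output was read 20 min after detection reagent.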
For `Clc1ccc2nsnc2c1NC1=NCCN1`, the “activity change, negative = inhibition” value was 8.92% [at 52.9 µM]. `CCCCc1oc2ccc(NS(C)(=O)=O)cc2c1C(=O)c1ccc(OCCCN(CCCC)CCCC)cc1` was tested, and the “activity change, negative = inhibition” value was 22.6% [at 52.9 µM]. `CCCCCCCC[N+](CCCCCCCC)(CCCCCCCC)CCCCCCCC` was tested, and the Potency was 1.59 µM (active). For `CCOC(=O)c1nc(C(Cl)(Cl)Cl)n(-c2ccc(Cl)cc2Cl)n1`, the “activity change, negative = inhibition” value was -41.3%. For `CCCCCCCCS(=O)C(C)Cc1ccc2c(c1)OCO2` (stereo unspecified), the Potency was 5.75 µM (active). `CCCCCCCCCCCCCCCS(=O)(=O)Oc1ccccc1` was tested, and the “activity change, negative = inhibition” value was -21% [at 52.9 µM]. `O=S1(=O)CC(Cl)(Cl)C(Cl)(Cl)C1` was tested, and the Potency was 25.2 µM (active). `Cc1[nH]nc2c1N=C(c1ccccc1Cl)c1cc([N+](=O)[O-])ccc1N2` was tested, and the Potency was 3.99 µM (active). For `CCN(C(=O)c1cc(C)cc(OC[C@H](C)Nc2ccncc2)c1)C(C)C`, the Potency was 0.992 µM (active). For `Cc1cccc2c1cc1ccc3cccc4ccc2c1c34`, the “activity change, negative = inhibition” value was 98.2%. For `NNC(=O)c1cccc(C(=O)NN)c1`, the Potency was 3.99 µM (active). `[O-][n+]1ccccc1SSc1cccc[n+]1[O-]` showed an activity change, negative = inhibition of 7.02% [at 23.6 µM]. For `Oc1ccc(N=Nc2ccccc2)cc1`, the Potency was 20.3 µM (active). In the case of `O=C1c2ccccc2Cc2ccccc21`, the Potency was 22.6 µM (active). For `CC(C)(C)C1CCC(CC2=C(O)c3ccccc3C(=O)C2=O)CC1` (stereo unspecified), the “activity change, negative = inhibition” value was 2.88% [at 52.9 µM]. With `Cc1cc(N)c(S(=O)(=O)O)cc1Cl` the “activity change, negative = inhibition” value was 8.16%. `O=C1C=CC(=O)N1c1ccc(Cc2ccc(N3C(=O)C=CC3=O)cc2)cc1` was tested, and the Potency was 35.6 µM (active). For `O=[N+]([O-])c1ccccc1Nc1ccccc1`, the “activity change, negative = inhibition” value was -26%. In the case of `O=C(OCC(COC(=O)c1ccccc1)(COC(=O)c1ccccc1)COC(=O)c1ccccc1)c1ccccc1`, the “activity change, negative = inhibition” value was -15.8%. For `Cc1ccc2oc(CN(Cc3ccccc3)C(=O)Nc3c(F)cc(F)cc3F)c(-c3ccc(Cl)cc3)c2c1`, the Potency was 2.44 µM (active). With `CN1CCC(Nc2ncc3ncnc(Nc4ccc(F)c(Cl)c4)c3n2)CC1` the “activity change, negative = inhibition” value was 34.9% [at 52.9 µM]. In the case of `CCCCCCCCCOC(=O)c1ccc(O)cc1`, the Potency was 39.4 µM (active). For `Nc1ccc(N)c2ccccc12`, the Potency was 3.55 µM (active). For `O=Cc1cc(O)ccc1Br`, the “activity change, negative = inhibition” value was 33.2%. `CCCCCCCC[P+](CCCCCCCC)(CCCCCCCC)CCCCCCCC` was tested, and the Potency was 0.445 µM (active). In the case of `CN(C)C(=O)C1(N2CCCCC2)CCN(CC[C@@]2(c3ccc(Cl)c(Cl)c3)CN(C(=O)c3ccccc3)CCO2)CC1`, the Potency was 0.744 µM (active). `Cc1cc(CCN2CCN(c3nsc4ccccc34)CC2)cc2c1NC(=O)CC2(C)C` was tested, and the Potency was 17.8 µM (active). With `Cc1cccc(S(=O)(=O)O)c1C` the “activity change, negative = inhibition” value was 20.7%. In the case of `c1cc(C(c2ccc(OCC3CO3)cc2)c2ccc(OCC3CO3)cc2)ccc1OCC1CO1` (stereo unspecified), the Potency was 7.96 µM (active). In the case of `NNc1nc(-c2ccc([N+](=O)[O-])cc2)cs1`, the Potency was 5.03 µM (active). For `CCOc1ccc2nc3cc(N)ccc3c(N)c2c1`, the “activity change, negative = inhibition” value was 2.98% [at 52.9 µM]. In the case of `[Cl][Bi]([Cl])([c]1ccccc1)([c]1ccccc1)[c]1ccccc1`, the Potency was 8.88 µM (active). In the case of `O=C(Nc1ccc(Oc2ccc(Cl)cc2)c(Cl)c1)c1cc(I)cc(I)c1O`, the “activity change, negative = inhibition” value was 4.5% [at 52.9 µM]. For `COC(=O)c1cc(Cl)ccc1OC`, the “activity change, negative = inhibition” value was 15.3% [at 52.9 µM]. `CCCCCCCCn1sc(Cl)c(Cl)c1=O` was tested, and the Potency was 20 µM (active).
